Test systems include SR leukemia; RPMI-8226 leukemia; OVCAR-8 ovarian; OVCAR-5 ovarian; OVCAR-4 ovarian; SK-OV-3 ovarian; IGROV1 ovarian; HS 578T breast; NCI/ADR-RES ovarian; T-47D breast; BT-549 breast; MDA-MB-435 melanoma; SW-620 colon; MCF7 breast; HCT-116 colon; HCC-2998 colon; KM12 colon.
Experiment in all cases: NCI-60 one-dose screen, 48 h (100 = growth as untreated, 0 = no growth, -100 = all killed)
What all share (details): 10 µM unless noted

About 83,000 compounds went through this panel and 20% of them were active in at least one assay; those are over-represented in the sample as a whole.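 Percent growth is the endpoint: 0 to 100 indicates growth inhibition (40 means 60% inhibition), 0 means no net growth, and negative values indicate cell death.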 Values without a mark were called inactive. Calls of active or inactive are those of the source. The calls were made as follows: active = growth percent below 10; inactive = the rest.

As to `CCNC(=O)N1CCc2cc(OC)c(OCCc3ccc(OC)c(N)c3)cc2C1c1cc(C)c(C)cc1C` (stereo not drawn), the growth is 15.1% in the test with SR leukemia; 32.4% with RPMI-8226 leukemia; 39% in the test on OVCAR-8 ovarian; 51.7% with OVCAR-5 ovarian; 62.6% in the test with OVCAR-4 ovarian; 61.4% in the test on SK-OV-3 ovarian. The growth with IGROV1 ovarian is 31.9%; in the test on HS 578T breast it was 36.1%; in the test on NCI/ADR-RES ovarian, 20.8%; with T-47D breast, 52.6%; with BT-549 breast, 25.6%; in the test with MDA-MB-435 melanoma, 17.2%. Moreover, the growth with SW-620 colon was 15.7%; with MCF7 breast, 22.7%; in the test with HCT-116 colon, 17.3%; in the test on HCC-2998 colon, 49.2%; in the test with KM12 colon, 33.8%.

As for `CCNC(=O)N1CCc2cc(OC)c(OCCc3ccc(OC)c(N)c3)cc2C1c1ccc(C)cc1C` (stereo not drawn), the growth with SR leukemia was 15.3%; in the test on RPMI-8226 leukemia, 20.1%; in the test with OVCAR-8 ovarian it was 24.4%; in the test on OVCAR-5 ovarian, 33.5%; with OVCAR-4 ovarian, 57.6%; in the test with SK-OV-3 ovarian, 52.8%. The growth with IGROV1 ovarian is 21.4%; with HS 578T breast, 11.7%; in the test with NCI/ADR-RES ovarian it was 17.9%; with T-47D breast, 65.8%; with BT-549 breast, -10.9% (active); with MDA-MB-435 melanoma, 13.4%. The growth is 23.2% in the test on SW-620 colon; 17.2% in the test on MCF7 breast; 9.82% (active) in the test on HCT-116 colon; 20.6% in the test with HCC-2998 colon; 12.5% in the test on KM12 colon.

As for `COc1ccc([C@H]2[C@H](O)C(=O)N2c2cc(OC)c(OC)c(OC)c2)cc1F`, the growth was 9.35% (active) in the test with SR leukemia; 26.9% with RPMI-8226 leukemia; -15% (active) in the test on OVCAR-8 ovarian; 27.7% in the test with OVCAR-5 ovarian; 67.7% in the test on OVCAR-4 ovarian; 30.1% with SK-OV-3 ovarian. Also, the growth in the test on IGROV1 ovarian is 19.2%; in the test on HS 578T breast it was 3.89% (active); in the test on NCI/ADR-RES ovarian, 8.51% (active); in the test with T-47D breast it was 68.7%; with BT-549 breast, -21.1% (active); in the test with MDA-MB-435 melanoma it was -10.4% (active). The growth in the test on SW-620 colon was 22.2%; in the test with MCF7 breast it was 11%; in the test on HCT-116 colon, 0.995% (active); with HCC-2998 colon, 10.9%; in the test with KM12 colon it was 9.99% (active).

For the compound `O=C(Nc1nonc1-c1ccccc1)c1ccc(C(F)(F)F)cc1`, the growth was 85.6% in the test on SR leukemia; 74.2% in the test with RPMI-8226 leukemia; 86.6% in the test with OVCAR-8 ovarian; 100% in the test on OVCAR-5 ovarian; 91.2% in the test on OVCAR-4 ovarian; 112% in the test on SK-OV-3 ovarian. The growth was 96.4% in the test on IGROV1 ovarian; 101% with HS 578T breast; 85.2% in the test on NCI/ADR-RES ovarian; 76% in the test with T-47D breast; 85.5% with BT-549 breast; 82.7% in the test on MDA-MB-435 melanoma. The growth in the test on SW-620 colon is 94.6%; in the test on MCF7 breast, 72.3%; with HCT-116 colon, 86.2%; with HCC-2998 colon, 101%; with KM12 colon it was 97.4%.

Turning to `Cc1cc(-c2ccc(Cl)cc2)n(Cc2nnc(SCC(=O)Nc3ccc(S(N)(=O)=O)cc3)n2-c2ccc([N+](=O)[O-])cc2)n1`, the growth is 72.5% in the test with SR leukemia; 64.3% in the test on RPMI-8226 leukemia; 88.7% in the test with OVCAR-8 ovarian; 98.5% with OVCAR-5 ovarian; 86.5% with OVCAR-4 ovarian; 112% with SK-OV-3 ovarian. The growth with IGROV1 ovarian is 96.9%; with HS 578T breast, 96.7%; with NCI/ADR-RES ovarian, 84.3%; with T-47D breast, 70.3%; in the test with BT-549 breast, 116%; in the test with MDA-MB-435 melanoma, 87.4%. Further, the growth in the test on SW-620 colon is 84.5%; in the test on MCF7 breast, 58%; in the test with HCT-116 colon it was 60.9%; in the test with HCC-2998 colon, 97.8%; in the test on KM12 colon it was 79.6%.

With `N#Cc1c(Nc2ccccc2)nn2c(-c3ccc([N+](=O)[O-])cc3)ccnc12`, the growth in the test on SR leukemia is 103%; in the test on RPMI-8226 leukemia it was 94.1%; in the test on OVCAR-8 ovarian, 99.9%; in the test with OVCAR-5 ovarian, 99.6%; with OVCAR-4 ovarian it was 108%; with SK-OV-3 ovarian it was 111%. In addition, the growth with IGROV1 ovarian is 100%; in the test with HS 578T breast, 102%; in the test with NCI/ADR-RES ovarian, 101%; in the test with T-47D breast, 110%; in the test with BT-549 breast, 99.5%; in the test on MDA-MB-435 melanoma, 97.4%. Further, the growth was 103% with SW-620 colon; 93.2% in the test with MCF7 breast; 99.3% with HCT-116 colon; 106% with HCC-2998 colon; 102% in the test with KM12 colon.

Regarding `COc1cc(-c2nc3sccn3c2-c2ccnc(S(C)(=O)=O)n2)ccc1F`, the growth in the test with SR leukemia is 86.3%; in the test on RPMI-8226 leukemia, 91.9%; in the test with OVCAR-8 ovarian, 98.3%; with OVCAR-5 ovarian, 98.3%; with OVCAR-4 ovarian, 98.2%; with SK-OV-3 ovarian it was 113%. Moreover, the growth in the test on IGROV1 ovarian was 98.1%; in the test with HS 578T breast, 101%; with NCI/ADR-RES ovarian it was 95.7%; with T-47D breast it was 97.9%; in the test with BT-549 breast, 92.2%; in the test on MDA-MB-435 melanoma, 91.5%. Besides, the growth was 99% with SW-620 colon; 84.1% with MCF7 breast; 103% in the test with HCT-116 colon; 100% with HCC-2998 colon; 102% in the test on KM12 colon.

With `Cc1occc1-c1nc2s/c(=C/c3ccc(-c4cc(C(F)(F)F)ccc4Cl)o3)c(=O)n2n1`, the growth with SR leukemia was 101%; in the test with RPMI-8226 leukemia, 99.5%; in the test with OVCAR-8 ovarian, 103%; in the test with OVCAR-5 ovarian, 105%; in the test on OVCAR-4 ovarian it was 102%; in the test with SK-OV-3 ovarian it was 110%. Moreover, the growth was 103% in the test on IGROV1 ovarian; 98.1% in the test with HS 578T breast; 109% with NCI/ADR-RES ovarian; 92.7% in the test on T-47D breast; 108% with BT-549 breast; 101% in the test with MDA-MB-435 melanoma. Also, the growth is 101% in the test with SW-620 colon; 90% in the test with MCF7 breast; 102% with HCT-116 colon; 106% in the test on HCC-2998 colon; 99.9% in the test on KM12 colon.

For the compound `CCNC(=O)N1CCc2cc(OC)c(OCCc3ccc(OC)cc3)cc2C1c1ccc([N+](=O)[O-])cc1C` (stereo not drawn), the growth in the test on SR leukemia was 8.11% (active); with RPMI-8226 leukemia it was 20.7%; in the test on OVCAR-8 ovarian, 29.1%; in the test with OVCAR-5 ovarian, 40.4%; in the test on OVCAR-4 ovarian, 54%; in the test with SK-OV-3 ovarian, 51.4%. In addition, the growth in the test on IGROV1 ovarian is 24.9%; in the test on HS 578T breast, 0.838% (active); in the test with NCI/ADR-RES ovarian it was 12.2%; with T-47D breast, 53%; in the test on BT-549 breast, 20.1%; in the test on MDA-MB-435 melanoma it was 14.5%. Moreover, the growth in the test on SW-620 colon is 23.8%; with MCF7 breast, 18.4%; in the test with HCT-116 colon, 8.8% (active); with HCC-2998 colon it was 14.5%; with KM12 colon, 18.6%.

(Values after PubChem BioAssay (NCI).)
